LYPLA1 counter = blocks human lysophospholipase 1, a PME1 counter-screen | O75608 | recombinant LYPLA1, FP-Rh probe fluorescence polarization | inhibition, % at 5.9 µM | 0.16% of 320,000 active;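 active = inhibition above the mean of all tested compounds plus 3 SD, set per campaign, cut at about 14% in these data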;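 note: inhibitors block serine hydrolase probe labeling of LYPLA1 so polarization falls; 0% = enzyme with DMSO and 100% = wells lacking LYPLA1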
LYPLA2 inh = blocks human lysophospholipase 2, a PME1 counter-screen; recombinant LYPLA2, FP-Rh probe fluorescence polarization; inhibition, % at 5.9 µM; 0.38% of 320,000 active;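 active = inhibition above the screen-wide mean plus 3 SD, limit set per campaign, cut at about 26% in these data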;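 note: 0% = LYPLA2 with DMSO and 100% = wells lacking LYPLA2 enzyme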
Rin1 Abl inh = human Rin1-Abl interaction inhibition | P00519+Q13671 | TR-FRET Rin1/Abl binding, biochemical | inhibition, % at 7.35 µM | 0.4% of 360,000 active; in the data active = inhibition above about 5%, passing the limit was not always enough
PREPL inhibitor = human PREPL enzyme inhibition. recombinant PREPL, fluorescence polarization activity-based probe. inhibition, % at 5.96 µM. 0.68% of 320,000 active. Q4J6C6;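 note: 0% = enzyme with DMSO and 100% = wells lacking enzyme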
Hck Nef HTS = human Hck-Nef kinase inhibition | P08631 | Recombinant Hck-YEEI plus Nef, Z-Lyte FRET kinase assay | inhibition, % at 20 µM | 0.68% of 220,000 active | AID 463187;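 active = Hck-Nef kinase inhibition above about 50%, limit read from the data; inactive = inhibition below that limit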;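 note: 0% = DMSO with Hck plus Nef and 100% = Hck alone without Nef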
p97 ATPase inh = blocks human p97 ATPase activity; P55072; recombinant p97 ATPase, Kinase-Glo ATP luminescence, 3 h; inhibition, % at 8 µM; 0.42% of 220,000 active; AID 1481; in the data active = inhibition above about 15%;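 note: 0% = DMSO vehicle and 100% = wells lacking enzyme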
PREPL confirm = confirmation of human PREPL enzyme inhibitors; shares compounds with PREPL inhibitor; recombinant PREPL, fluorescence polarization activity probe; inhibition, % at 5.96 µM; 67% of 2,000 active;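 note: 0% = protein with DMSO and 100% = wells lacking protein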
Active calls of the source: *; · = no result given. In the library only some 1.7% were active in any assay of this set; here they are far more common. Cut-off read from the data, not from the text of the source, unless noted: active = inhibition above about 43%; inactive = the rest.

SMILES	LYPLA1 counter	LYPLA2 inh	Rin1 Abl inh	PREPL inhibitor	Hck Nef HTS	p97 ATPase inh	PREPL confirm
CCCCCCCCCCCCCCCC[n+]1cccc(C(=O)N(CC)CC)c1	4	10	-2	50*	8	4	51*
c1ccc(-c2nc(NCc3ccco3)c3ccccc3n2)nc1	0	-1	-1	47*	2	8	47*
c1ccc(N2CCN(c3nc(NCc4ccco4)c4ccccc4n3)CC2)cc1	-3	-3	-1	56*	-1	-5	56*
COc1ccc(/C=C2\SC(N3CCCCC3)=NC2=O)cc1OC	0	1	0	14	·	·	·
CCN1c2ccccc2N(C)C1(C)c1ccccc1 (stereo not given)	-2	5	-6	79*	-2	-4	27
COc1ccccc1Oc1ccc2c(c1)C(=O)N(c1cccc3ncccc13)C2=O	·	·	-3	·	4	2	·
CN(CC(=O)Nc1ccc(F)cc1)C(=O)c1ccc(OCc2ccccc2)cc1	·	·	5	·	·	·	·
O=C(C[C@@H]1C/C=C\C[C@@H](Cc2ccc(F)cc2)C(=O)OC[C@H]2CCCN2C1=O)NCCO	·	·	6	30	·	·	·
CCOc1ccc(Nc2c3ccccc3nc3ccccc23)cc1	0	-3	-10	56*	-2	4	60*
Cc1c(CCC(=O)NCCCn2ccnc2)c(=O)oc2c(C)c3oc4c(c3cc12)CCCC4	-4	-3	0	49*	·	·	38
CCC[C@@H](CN1CCC[C@H]1CN1C(N)=NC[C@@H]1Cc1ccccc1)N1C[C@@H]([C@H](C)CC)N(CCc2ccc(Cl)c(Cl)c2)C1=N	·	·	1	43*	·	·	31
COc1cccc(OC)c1C(=O)Nc1ccc(N2CCN(C(=O)c3cccs3)CC2)cc1	2	0	2	9	·	·	·
C#CCOCCOCCOCCNc1nc(N2CCN(C(=O)C(Cc3ccc(O)cc3)n3cc(C(N)CC(C)C)nn3)CC2)nc(N2CCN(C(=O)C(Cc3cc4ccccc4[nH]3)n3cc(C(N)C(C)CC)nn3)CC2)n1 (stereo not given)	-1	9	·	51*	17	14	51*
Cc1cc2cc(CNC(=S)Nc3ccc(OC(F)F)cc3)ccc2[nH]1	-9	-10	-2	-9	-1	9	·
COc1ccc(-c2c[n+]3c4n2CCCCC4=C(c2ccccc2)C3)cc1	4	6	-2	54*	1	-1	38
C#CCOCCOCCOCCNc1nc(N2CCN(C(=O)CCCCCCCCCCNC(=O)[C@H](CCCCN)n3cc(CCO)nn3)CC2)nc(N2CCN(C(=O)CCCCCCCCCCNC(=O)[C@H](CCCCN)n3cc(C[C@@H](C)CC)nn3)CC2)n1	-1	-4	·	45*	·	·	55*
Cc1ccc(C)c(-c2nn(-c3cc(N4CCN(CCO)CC4)ccc3[N+](=O)[O-])c(=O)c3ccccc23)c1	-2	2	-5	62*	7	-4	57*
Oc1cc(Nc2ccncc2)cc2cccnc12	·	·	0	47*	·	·	51*
O=C(c1c(F)c(F)c(F)c(F)c1F)N1CCN(Cc2ccc3c(c2)OCO3)CC1	-1	-1	3	11	·	·	·
O=C(C[C@@H]1C/C=C\C[C@@H](Cc2ccc(F)cc2)C(=O)OC[C@@H](Cc2c[nH]c3ccccc23)NC1=O)NCCO	·	·	2	54*	·	·	47*
O=C(COC(=O)CNC(=O)c1ccc(Cl)c([N+](=O)[O-])c1)NC(=O)c1ccccc1	-2	4	0	5	·	·	·
N#Cc1cc([N+](=O)[O-])ccc1N1CCN(c2ccccc2O)CC1	1	15	-4	53*	17	0	48*
CC[C@@H](C)[C@@H]1CN([C@@H](CN2CCC[C@H]2CN2C(N)=NC[C@H]2CC(C)C)C(C)C)C(=N)N1CCc1ccc(Cl)c(Cl)c1	·	·	1	47*	·	·	48*
Cc1cc(NS(C)(=O)=O)c(=O)n(Cc2c(F)cccc2Cl)c1	1	3	1	9	·	·	·
Cc1cccc(NS(=O)(=O)c2cccc(C(=O)N3CCCC(C(F)(F)F)C3)c2)c1 (stereo not given)	0	0	-3	-1	·	·	·
SMILES	LYPLA1 counter	LYPLA2 inh	Rin1 Abl inh	PREPL inhibitor	Hck Nef HTS	p97 ATPase inh	PREPL confirm
O=C(c1ccco1)N1CCN(c2ncnc3c2[nH]c2ccccc23)CC1	·	·	·	·	8	5	·
CC1(c2ccc(OC(F)F)cc2)NC(=O)N(CC(=O)Nc2cccc(F)c2)C1=O (stereo not given)	-1	7	2	4	·	·	·
COC(=O)c1ccc(Cn2nnc3c(=O)[nH]c(C4CCCN(S(=O)(=O)c5cccc(Cl)c5)C4)nc32)cc1 (stereo not given)	-4	-4	-1	9	·	·	·
CN(CC(=O)N1CCN(Cc2ccccc2)CC1)C(=O)Cc1ccc(Cl)c(Cl)c1	·	·	3	46*	·	·	43
CCN(C(=O)CSc1nc2ccccc2c(=O)n1-c1cccc(C)c1)C1CCS(=O)(=O)C1 (stereo not given)	-1	0	-1	-4	4	0	·
CCOC(=O)C(CCc1ccccn1)c1ccccc1 (stereo not given)	·	·	5	·	·	·	·
Nc1ccccc1SCC(=O)Nc1cccc2ccccc12	1	3	-3	13	·	·	·
Nc1cc(N)cc(-c2nc3ccccc3o2)c1	2	7	-1	55*	·	·	34
CC(=O)NCCC(=O)Nc1nc2ccc(Oc3ccccc3)cc2s1	0	3	3	7	·	·	·
C=CCNc1nc(C(=O)OCC(=O)NCc2cccc(Cl)c2)cs1	-1	5	2	12	·	·	·
Cc1[nH]n(-c2ccccc2)c(=O)c1-c1ccc(Cl)cc1	6	11	-3	15	-2	3	·
Cc1cc(C)c2nc(C)cc(N/N=C/c3ccc(O)cc3)c2c1	-5	-7	-8	72*	·	·	68*
NCCSc1c(-c2ccc(F)cc2)[nH]c2ccccc12	-1	-3	-11	27	8	2	·
Cc1ccc2[nH]c3c(c2c1)CCc1cn[nH]c1-3	-4	7	-3	47*	4	-5	25
O=c1[nH]n2c(=O)c3c([nH]c2c1N=Nc1cccc(Cl)c1)CCCC3	12	-1	2	55*	15	-9	58*
CCOc1ccccc1N1CCN(C(=O)CCCN2C(=O)c3cccc4cccc(c34)C2=O)CC1	-1	7	-3	18	1	-7	·
COc1cccc(C(=O)NC(C)CCc2ccccc2)c1 (stereo not given)	-2	-1	-3	2	·	·	·

From PubChem
